High-throughput results (PubChem BioAssay)
This is a sample that favours compounds with a hit; in the whole collection about 9.9% have one here.
KDM4E inh: qHTS Assay for Inhibitors of Human Jumonji Domain Containing 2E (JMJD2E); Lysine-specific demethylase 4E (Homo sapiens), B2RXH2; JMJD2E catalytic domain, FDH-coupled NADH fluorescence (FDH is formaldehyde dehydrogenase); Potency, µM (top dose mostly 57.1 µM), inactives show at the top dose activity change, negative = inhibition, most hits filed as inhibitors; 230,000 tested, 1.6% active; active means well fitted inhibition curve with a large enough effect, not every such curve was filed as active; inconclusive means small, poorly fitted or top-dose-only effect, or another doubt; inactive means no such curve, though single readings can be large or run the other way;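 further: 0% = wells with enzyme and -100% = buffer wells without enzyme; nearly all actives have a fitted effect of over 50% in size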
Target sequence (B2RXH2 1-337 limits assumed): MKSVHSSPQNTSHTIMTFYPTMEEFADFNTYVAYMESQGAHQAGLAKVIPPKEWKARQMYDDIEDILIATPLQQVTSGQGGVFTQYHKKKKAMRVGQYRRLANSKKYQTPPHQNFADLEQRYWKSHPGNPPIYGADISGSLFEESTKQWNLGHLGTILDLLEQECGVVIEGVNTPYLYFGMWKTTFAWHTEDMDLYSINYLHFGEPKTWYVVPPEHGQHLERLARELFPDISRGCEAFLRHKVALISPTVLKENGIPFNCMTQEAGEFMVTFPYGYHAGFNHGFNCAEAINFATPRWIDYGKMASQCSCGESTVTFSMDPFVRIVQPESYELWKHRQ
ALDH1A1 inh: qHTS Assay for Inhibitors of Aldehyde Dehydrogenase 1 (ALDH1A1). 220,000 tested, 7.3% active. Aldehyde dehydrogenase 1A1 (Homo sapiens), P00352. Potency, µM (titrated, usually from 75.3 µM), inactives show top-dose activity, negative = inhibition, actives largely listed as inhibitors. Purified ALDH1A1, NADH fluorescence, propionaldehyde substrate; active means well fitted inhibition curve with a large enough effect, not every such curve was filed as active; inconclusive means small, poorly fitted or top-dose-only effect, or another doubt; inactive means no such curve, though single readings can be large or run the other way;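 further: plate controls were no enzyme wells and a reference inhibitor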
Tau fibril ThT: qHTS for Inhibitors of Tau Fibril Formation, Thioflavin T Binding; recombinant tau K18 P301L, heparin-induced fibrillization, ThT fluorescence; Potency, µM (top dose mostly 57.4 µM), for the others: at the top dose activity, negative = inhibition, hits mostly inhibitors; 270,000 tested, 2.1% active; further: nearly all actives have a fitted effect of over 55% in size
Target sequence (P10636 561-689 P618L limits assumed): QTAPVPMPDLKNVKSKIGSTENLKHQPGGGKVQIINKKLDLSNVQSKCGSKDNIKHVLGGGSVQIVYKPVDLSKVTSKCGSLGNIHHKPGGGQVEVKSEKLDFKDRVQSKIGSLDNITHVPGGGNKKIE
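Fibril formation assay: tau K18 P301L at 15 uM with trace Alexa 594 label, heparin inducer 20 uM, pH 7 sodium acetate buffer, 37 C for 6 hr; endpoint ThT signal.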
HPGD block: qHTS Assay for Inhibitors of HPGD (15-Hydroxyprostaglandin Dehydrogenase); purified HPGD, NADH fluorescence kinetic, PGE2 substrate; 15-hydroxyprostaglandin dehydrogenase [NAD(+)] (Homo sapiens), P15428; 150,000 tested, 4.3% active; AID 894, 2007; Potency, µM, without a hit: at the highest dose activity change, negative = inhibition, usual class: inhibitors; active means well fitted inhibition curve with a large enough effect, not every such curve was filed as active; inconclusive means small, poorly fitted or top-dose-only effect, or another doubt; inactive means no such curve, though single readings can be large or run the other way
Target sequence (P15428 whole entry, looked up): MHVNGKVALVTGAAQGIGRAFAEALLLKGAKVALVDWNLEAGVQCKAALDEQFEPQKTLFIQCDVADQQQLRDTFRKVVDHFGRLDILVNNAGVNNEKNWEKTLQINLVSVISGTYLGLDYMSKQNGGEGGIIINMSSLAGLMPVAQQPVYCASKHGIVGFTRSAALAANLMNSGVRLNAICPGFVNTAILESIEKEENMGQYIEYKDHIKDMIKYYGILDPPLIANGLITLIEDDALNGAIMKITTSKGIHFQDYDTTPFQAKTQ
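NADH formation kinetics: reaction with 30 uM PGE2 and 1 mM NAD+ (final), 20 nM enzyme, Tris-HCl pH 8 with Tween 20, after 15 min compound preincubation at room temperature. Fluorescence change, last versus first of five reads.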
Tau fluor counter: Counterscreen qHTS for Inhibitors of Tau Fibril Formation, Fluorescence Polarization. 280,000 tested, 0.93% active. AID 1463, 2008. tau K18 P301L Alexa594 fluorescence, heparin fibrillization. Potency, µM (series often up to 57.7 µM), without a hit: top-dose activity change, negative = decrease; further: nearly all actives have a fitted effect of over 55% in size
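Human tau K18 P301L (15 uM unlabeled, 0.24 uM Alexa 594-labeled) in 100 mM sodium acetate pH 7 with 20 uM heparin, 6 hr at 37 C. ThT 30 uM added, 1 hr ambient; Alexa 594 FP and total fluorescence read at 555/632 nm.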
Tau FP inhib: qHTS for Inhibitors of Tau Fibril Formation, Fluorescence Polarization. K18 P301L tau heparin fibrillization, Alexa594 FP, 6 h. Microtubule-associated protein tau (Homo sapiens), P10636. 280,000 tested, 0.39% active. Potency, µM (doses to about 57.7 µM), without a hit: at the highest dose activity, negative = inhibition, most hits filed as inhibitors. AID 1468, 2008; further: nearly all actives have a fitted effect of over 55% in size
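Steps: dispense K18 P301L tau (15 uM plus 0.24 uM Alexa 594 tracer, final) in pH 7 sodium acetate; add compound; add heparin (20 uM final); incubate 6 hr, 37 C; add ThT (30 uM final); after 1 hr ambient, read FP.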
Numbers without * were called inactive; ? = inconclusive; · = no result given; [ ] = another dose, or the depositor's remark. Unless noted, the call rests on the fitted dose curve; in most records, active means well fitted curve in the direction sought with a large enough effect; inconclusive means small, poorly fitted or top-dose-only effect, or another doubt; inactive means no such curve, though single readings can be large; an effect the other way counts as inactive or inconclusive. Unless noted, on the % scale 0 is the no-effect control and ±100 the full control effect; potency means the concentration at half of the fitted maximal effect.

SMILES | KDM4E inh | ALDH1A1 inh | Tau fibril ThT | HPGD block | Tau fluor counter | Tau FP inhib
COc1ccc2c(c1)c1nnc(SCC(=O)N3CCCCC3C)nc1n2C (stereo unspecified) | 4% | ? | -18% | 16µM* | -6% | -5%
C=CCc1cccc2cc(C(=O)Nc3ccc(S(=O)(=O)Nc4nnc(CC)s4)cc3)c(=O)oc12 | -12% | -2% | ? | ? | -4% | 5%
NC(=O)CN(N=Nc1cccc([N+](=O)[O-])c1)c1cccc([N+](=O)[O-])c1 | 5% | 1.8µM* | -12% | · | -19% | -5%
Cc1ccc(NS(=O)(=O)c2cc(C(=O)Nc3cccc(N(C)S(C)(=O)=O)c3)ccc2C)c(C)c1 | 2% | 11% | 1% | -5% | ? | -12%
COc1cc(C=Nc2cccc(C)c2)c(O)c([N+](=O)[O-])c1 | -5% | -11% | 7.9µM* | -7% | -6% | -4%
S=C1N[C@H](c2ccccc2)N[C@H](c2ccccc2)S1 | · | 3.2µM* | · | ? | · | ·
COc1cc(-c2nc3nc[nH]n3c2Nc2ccc(C(C)C)cc2)ccc1O | · | · | 25µM* | · | ? | ?
COc1ccc(C2Nc3ccccc3C(=O)N2Cc2ccco2)cc1COc1ccc(F)cc1 (stereo unspecified) | 14% | 2.5µM* | -7% | ? | -8% | 0%
Cc1cccc(Cn2cnc3c(nnn3Cc3ccc(F)cc3)c2=O)c1 | 2% | 5% | 2% | 14µM* | -11% | -5%
Cc1ccc(-n2nc(C(=O)N3CCN(c4cc(Cl)ccc4C)CC3)c3c4ccccc4n(C)c3c2=O)cc1 | · | · | 1% | · | -2% | 7%
C=CCc1cccc(OC)c1OCCOCCn1ccnc1 | -1% | 20µM* | 1% | -1% | -2% | -10%
COC(=O)C1=C(C)NC(=O)NC1c1ccc([N+](=O)[O-])o1 (stereo unspecified) | -5% | 7% | 1% | -10% | 9% | 3%
Cc1ccc(S(=O)(=O)Nc2ccc3c(c2)CCCN3C(=O)c2cccs2)cc1 | · | · | 4% | · | -19% | 3%
COc1ccc(-n2c(Cc3cccn3C)nnc2SCC(=O)Nc2cccc(NC(C)=O)c2)cc1 | -6% | ? | -16% | -10% | -17% | -1%
COc1ccc(C)cc1-n1nnnc1SCc1cn2ccsc2n1 | -4% | 14µM* | -5% | -1% | -13% | 1%
Cc1[nH]nc2c1/C(=N/O)CC(c1ccccc1)C2 (stereo unspecified) | 10% | -11% | 2% | 14µM* | 0% | -14%
CCOc1ccc(NC(=O)CSc2nccn2-c2cccc(C)c2C)cc1 | · | · | -15% | · | -19% | 2%
CC(C)(C)NC(=O)c1ccc2c(c1)C(=O)N(C1CCCCC1)C2=O | 8% | 2.8µM* | -17% | -2% | -13% | -2%
CCNC(=O)COC(=O)/C=C/c1cccc([N+](=O)[O-])c1 | -18% | -6% | -5% | · | 1% | 1%
O=S(=O)(c1ccc(Cl)s1)N1CCCc2cccc(O)c21 | 2% | -7% | -16% | -27% | ? | 13%
Cc1ccsc1/C=N/n1c(-c2ccncc2)n[nH]c1=S | ? | -6% | -9% | 28µM* | -4% | 0%
O=c1cc(-c2ccccc2)[nH]n1-c1ccc([N+](=O)[O-])cc1 | 12% | 5% | 13µM* | -13% | ? | 5%
O=C(c1cccc(NS(=O)(=O)c2ccc(F)c(F)c2)c1)N1CCN(Cc2ccccc2)CC1 | 0% | ? | 6% | -3% | -8% | 6%
CCN1CCN(C(=S)c2ccc(OC)cc2)CC1 | -9% | -14% | -8% | · | 12% | 1%
CN(C)S(=O)(=O)c1ccc(=S)[nH]c1 | -4% | 1µM* | -6% | · | 4% | -2%
SMILES | KDM4E inh | ALDH1A1 inh | Tau fibril ThT | HPGD block | Tau fluor counter | Tau FP inhib
NCCS | 1% | -9% | 16µM* | -9% | ? | ?
CNS(=O)(=O)c1ccc(NC(=S)Nc2ccc3c(c2)OCO3)cc1 | 2% | 5µM* | 3% | · | 1% | 4%
CCOC(=O)c1nn(-c2cccc(Cl)c2)c(C)c1C(C)=O | 4% | ? | -9% | -3% | -6% | 1%
CCc1ccc2[nH]c(=O)c(C(c3nnnn3CCOC)N3CCN(c4ccc(F)cc4)CC3)cc2c1 (stereo unspecified) | ? | ? | ? | -11% | -22% | 11%
CCN(CC)S(=O)(=O)c1ccc(NC(=O)Nc2cccc(C(F)(F)F)c2)cc1 | -4% | 8% | -4% | -1% | ? | 7.9µM*
O=S(=O)(Nc1nc2ccccc2nc1N1CCN(c2ccccc2)CC1)c1ccc(F)cc1 | -7% | -7% | ? | -7% | -28% | 8%
COC(=O)C(=N/Nc1ccccc1C(=O)OC)/C(C)=N/O | 56% | · | · | · | 0% | -5%
O=C(Nc1ccc(N2CCOCC2)cc1)c1ccc([N+](=O)[O-])cc1 | -5% | 9% | 2.8µM* | · | -19% | 1%
COC(=O)c1ccc(C)c(NS(=O)(=O)c2ccc(C)c([N+](=O)[O-])c2)c1 | -13% | ? | -5% | -13% | -16% | 0%
COc1cccc(-n2sc3c(c2=S)-c2cc(OC)ccc2NC3(C)C)c1 | -3% | ? | -19% | -5% | 13µM*[quencher] | 12%
CC(C)(C)n1nnnc1C(c1cccc(C#N)c1)N1CCCCCC1 (stereo unspecified) | -3% | ? | -10% | 0% | -10% | 5%
O=C(O)c1cn(-c2ccc(N3CCCC3)c(F)c2)c2c(F)c(F)c(F)cc2c1=O | ? | 16µM* | -13% | · | -11% | -5%
COC(=O)CN1C(=O)C(O)(CC(=O)c2ccc(C)cc2)c2cc(Br)ccc21 (stereo unspecified) | -7% | 20µM* | 11% | -12% | 9% | -6%
COC(=O)[C@@]1(Cc2ccc(OC)cc2)[C@H]2c3cc(C(=O)N4CCCC4)n(CCc4ccc(OC)c(Br)c4)c3C[C@H]2CN1C(=O)c1ccccc1 | 0% | ? | -15% | -8% | -5% | -3%
CC1=CC(C)(C)N2C(=O)C(=Nc3ccc(O)cc3)c3cccc1c32 | 13µM* | · | 13µM* | · | ? | 28µM*
CC(C)(C)C1CCc2c(C(=O)NNC(=O)CCCC(=O)O)csc2C1 (stereo unspecified) | -3% | -3% | 5% | -3% | 9% | 2%
COc1ccc(OC)c(C2CC(=O)N3CN(c4ccccc4)CSC3=C2C#N)c1 (stereo unspecified) | ? | 7.9µM* | 28µM* | 7.1µM* | ? | 16µM*
CN(C)c1ccc(/C=N/NC(=O)CCc2nc3ccccc3[nH]2)cc1 | ? | ? | ? | · | -26% | 3%
CCN(CC)c1ccc(C=O)c(OC)c1 | -6% | 4µM* | 7% | · | 3% | 1%
CCC1CCCCN1S(=O)(=O)c1ccc(NC(=O)CSc2ncccc2C(=O)O)cc1 (stereo unspecified) | 3% | ? | -7% | 14µM* | -2% | -4%
S=C(NCc1ccccc1)NCc1ccccc1 | 3% | ? | -2% | 14µM* | 3% | 3%
